According to PubChem BioAssay (Tox21):
Inconclusive results are not listed. Active and inactive are the calls of the source. Unless noted, calls come from the whole dose curve; as a rule, active = well fitted curve in the direction sought with a large enough effect in the repeat runs; inconclusive = weak or mixed curves; inactive = no such curve, though single readings can be large; an effect the other way counts as inactive or inconclusive.

Legend:
[1] = qHTS assay to identify small molecule agonists of the sonic hedgehog signaling (Shh) pathway - cell viability counter screen (AID 1259366); note: nearly all actives have a fitted effect of over 50% in size
Procedure, shortened: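 After a 4hr attachment at 37C, NIH/3T3 cells bearing an integrated Gli1-driven luciferase reporter were dosed with compounds. Treatment lasted 24hr, with the final hour including CellTiter-Fluor for a fluorescence viability measurement.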

[2] = qHTS assay to identify small molecule antagonists of the sonic hedgehog signaling (Shh) pathway - cell viability counter screen (AID 1259367); note: nearly all actives have a fitted effect of over 55% in size
Procedure, shortened: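 Fluorescence read-out (CellTiter-Fluor, 1 hr at 37C) taken after 23 hr compound treatment of 3T3 Gli1-Luc cells stimulated with conditioned medium. Cells were seeded at 2,000 per well and pre-incubated 4 hr.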

[3] = qHTS assay to identify small molecule agonists of the sonic hedgehog signaling (Shh) pathway (AID 1259368; calls by dose curve;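 note: NIH/3T3-derived 3T3Gli1-Luc cells carrying a stable Gli1-driven firefly luciferase reporter; series mostly up to about 92 µM; nearly all actives have a fitted effect of over 15% in size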)
Procedure, shortened: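 Stable NIH/3T3 Gli1-Luc reporter clone; 24 hr cpd exposure after a 4 hr settling period; luminescence endpoint.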

[4] = qHTS assay to identify small molecule antagonists of the sonic hedgehog signaling (Shh) pathway (AID 1259369; calls by dose curve; note: nearly all actives have a fitted effect of over 45% in size)
Procedure, shortened: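 Gli1 transcriptional reporter (firefly Luc) in NIH/3T3 background, conditioned-medium activated. 24hr exposure, luminescence endpoint.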

[5] = biological target: Estrogen receptor beta (Homo sapiens) (UniProt Q92731); assay: qHTS assay to identify small molecule agonists of the estrogen receptor beta (ER-beta) signaling pathway (AID 1259377; active = well fitted activation curve with a large enough effect in the signal ratio in the repeat runs, not every such curve was filed as active; the % refers to the signal ratio)
Sequence of Estrogen receptor beta (Homo sapiens) (Q92731 whole entry, looked up): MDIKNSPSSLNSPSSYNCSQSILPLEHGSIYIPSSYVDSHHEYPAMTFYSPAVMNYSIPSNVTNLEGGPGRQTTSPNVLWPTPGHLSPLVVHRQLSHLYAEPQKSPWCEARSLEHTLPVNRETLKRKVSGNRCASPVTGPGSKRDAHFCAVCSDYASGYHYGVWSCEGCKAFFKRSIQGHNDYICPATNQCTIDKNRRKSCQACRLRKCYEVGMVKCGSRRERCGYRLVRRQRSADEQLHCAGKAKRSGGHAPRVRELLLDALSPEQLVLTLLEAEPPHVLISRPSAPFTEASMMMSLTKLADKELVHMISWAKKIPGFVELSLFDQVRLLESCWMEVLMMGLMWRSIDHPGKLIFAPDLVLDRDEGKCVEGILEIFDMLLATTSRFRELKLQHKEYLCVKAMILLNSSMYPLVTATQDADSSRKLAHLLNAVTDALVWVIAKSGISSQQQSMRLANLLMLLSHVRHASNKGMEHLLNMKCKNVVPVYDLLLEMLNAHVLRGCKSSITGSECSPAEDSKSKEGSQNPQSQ
Procedure, shortened: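 In HEK293T cells bearing a UAS-beta-lactamase reporter under ER-beta control, DMSO-delivered compounds were incubated for 16 hr at 37C. Activity was detected as fluorescence 2 hours after LiveBLAzer B/G FRET substrate addition.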

[6] = qHTS assay to identify small molecule agonists of the androgen receptor (AR) signaling pathway in the presence of an antagonist - cell viability counter screen (AID 1259379);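 note: MDA-kb2 human breast cancer cells carrying an MMTV luciferase reporter; series mostly up to about 92 µM; nearly all actives have a fitted effect of over 25% in size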
Procedure, shortened: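 Counter screen for cell viability run in parallel with the AR agonist-mode luciferase assay. MDA-kb2 cells were co-treated with nilutamide (3.0uM final) and compounds, then incubated 16 hr at 37C, and CellTiter-Fluor fluorescence was measured.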

[7] = qHTS assay to identify small molecule antagonists of the estrogen receptor beta (ER-beta) signaling pathway - cell viability counter screen (AID 1259382); note: series mostly up to about 92 µM; nearly all actives have a fitted effect of over 55% in size
Procedure, shortened: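 HEK293T ER-beta-UAS-bla, 2% charcoal-stripped FBS; compounds + 1nM E2 16 hr 37C; CellTiter-Glo luminescence, 30 min RT.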

[8] = qHTS assay to identify small molecule agonists or antagonists of the thyroid stimulating hormone receptor (TSHR) signaling pathway - wild type cell line counter screen (AID 1259384; calls by dose curve)
Procedure, shortened: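 Wild-type Hek293 cells, 800/well, 18 h at 37C, then compound with Ro20-1724 for 30 min RT. cAMP by HTRF (cAMP-d2/anti-cAMP cryptate), 1 h RT, fluorescence read. 15 concentrations, triplicates.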

[9] = biological target: Thyrotropin receptor (Homo sapiens) (UniProt P16473); assay: qHTS assay to identify small molecule antagonists of the thyroid stimulating hormone receptor (TSHR) signaling pathway (AID 1259385; calls by dose curve; note: nearly all actives have a fitted effect of over 20% in size)
Sequence of Thyrotropin receptor (Homo sapiens) (P16473 whole entry, looked up): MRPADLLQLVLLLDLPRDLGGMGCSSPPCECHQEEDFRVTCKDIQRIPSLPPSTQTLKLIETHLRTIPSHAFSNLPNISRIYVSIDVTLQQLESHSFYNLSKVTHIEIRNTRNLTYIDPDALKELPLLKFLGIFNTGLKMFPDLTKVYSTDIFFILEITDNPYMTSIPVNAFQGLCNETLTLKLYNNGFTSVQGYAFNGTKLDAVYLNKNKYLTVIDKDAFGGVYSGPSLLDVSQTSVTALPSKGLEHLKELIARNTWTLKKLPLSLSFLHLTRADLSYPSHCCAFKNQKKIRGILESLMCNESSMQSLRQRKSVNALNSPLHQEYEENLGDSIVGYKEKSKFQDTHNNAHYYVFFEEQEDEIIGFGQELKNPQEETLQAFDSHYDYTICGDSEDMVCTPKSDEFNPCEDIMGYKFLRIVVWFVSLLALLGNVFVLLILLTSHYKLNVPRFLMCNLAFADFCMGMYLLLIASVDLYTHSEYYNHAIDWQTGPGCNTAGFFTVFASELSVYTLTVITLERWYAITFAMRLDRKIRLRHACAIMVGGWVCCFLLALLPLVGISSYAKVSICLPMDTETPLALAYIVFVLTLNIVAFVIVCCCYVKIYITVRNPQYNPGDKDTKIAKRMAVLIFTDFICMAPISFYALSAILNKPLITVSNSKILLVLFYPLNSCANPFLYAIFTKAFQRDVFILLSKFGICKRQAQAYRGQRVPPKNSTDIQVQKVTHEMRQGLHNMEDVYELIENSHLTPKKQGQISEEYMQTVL
Procedure, shortened: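 TSHR-HEK293 cells (800/well) plated 18 h, then compounds with Ro20-1724 and TSH at 1.5 ng/mL final, 30 min at room temperature. cAMP quantified by HTRF (cAMP-d2/anti-cAMP-cryptate, 1 h); 15 concentrations in triplicate.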

[10] = biological target: Progesterone receptor (Homo sapiens) (UniProt P06401); assay: qHTS assay to identify small molecule agonists of the progesterone receptor (PR) signaling pathway (AID 1346784; calls by dose curve; note: nearly all actives have a fitted effect of over 30% in size)
Sequence of Progesterone receptor (Homo sapiens) (P06401 whole entry, looked up): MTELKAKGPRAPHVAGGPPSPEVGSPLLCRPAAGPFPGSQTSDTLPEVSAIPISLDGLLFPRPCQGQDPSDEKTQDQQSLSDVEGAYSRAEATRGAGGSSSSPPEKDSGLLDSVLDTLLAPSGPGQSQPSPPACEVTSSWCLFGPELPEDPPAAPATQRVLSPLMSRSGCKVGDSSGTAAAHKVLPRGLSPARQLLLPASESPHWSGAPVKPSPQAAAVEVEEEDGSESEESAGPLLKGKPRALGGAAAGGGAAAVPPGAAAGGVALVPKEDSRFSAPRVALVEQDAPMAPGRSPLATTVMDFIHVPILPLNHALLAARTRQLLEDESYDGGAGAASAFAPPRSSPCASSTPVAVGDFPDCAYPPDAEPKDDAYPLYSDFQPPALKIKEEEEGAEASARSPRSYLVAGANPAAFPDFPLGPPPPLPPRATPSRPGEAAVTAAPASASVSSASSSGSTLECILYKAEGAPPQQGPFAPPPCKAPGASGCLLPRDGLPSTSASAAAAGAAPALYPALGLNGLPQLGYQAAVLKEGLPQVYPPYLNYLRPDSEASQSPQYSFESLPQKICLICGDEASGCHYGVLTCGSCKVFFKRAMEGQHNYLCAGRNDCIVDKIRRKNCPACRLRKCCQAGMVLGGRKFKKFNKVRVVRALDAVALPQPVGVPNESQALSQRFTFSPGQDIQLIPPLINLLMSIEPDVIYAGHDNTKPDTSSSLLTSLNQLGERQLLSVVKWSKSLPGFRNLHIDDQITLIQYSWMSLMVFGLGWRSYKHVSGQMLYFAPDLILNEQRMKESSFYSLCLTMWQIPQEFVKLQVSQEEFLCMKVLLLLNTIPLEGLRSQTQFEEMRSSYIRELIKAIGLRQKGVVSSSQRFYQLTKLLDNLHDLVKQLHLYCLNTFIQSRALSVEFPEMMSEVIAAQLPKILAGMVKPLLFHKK
Procedure, shortened: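 Using charcoal-stripped serum (2%) to limit endogenous steroids, PR-UAS-bla HEK 293T cells received compounds for 16 hr at 37C after 6 hr plating; beta-lactamase FRET fluorescence was recorded following 2 hr substrate loading at room temperature.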

[11] = biological target: Progesterone receptor (Homo sapiens) (UniProt P06401); assay: qHTS assay to identify small molecule antagonists of the progesterone receptor (PR) signaling pathway (AID 1346795; active = well fitted inhibition curve with a large enough effect in the signal ratio in the repeat runs, not every such curve was filed as active; the % refers to the signal ratio)
Procedure, shortened: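 Inhibition of R5020-induced (1 nM final) beta-lactamase reporter signal in PR-UAS-bla HEK293T cells was scored by FRET fluorescence after overnight (16 hr) compound treatment.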

[12] = qHTS assay to identify small molecule agonists of the progesterone receptor (PR) signaling pathway - cell viability counter screen (AID 1346799; calls by dose curve; note: nearly all actives have a fitted effect of over 45% in size)
Procedure, shortened: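 Cytotoxicity in PR-bla HEK293T cells: 16 h compound, 37C; CellTiter-Glo added post-FRET read; luminescence after 30 min RT.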

[13] = qHTS assay to identify small molecule antagonists of the TGF-beta/Smad signaling pathway - cell viability counter screen (AID 1346824); note: nearly all actives have a fitted effect of over 50% in size
Procedure, shortened: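 SBE-bla HEK 293T cells, incubated overnight, then compound plus 0.25 ng/mL TGF-beta1 (stock added) for 5 hr at 37 C. Viability was read in the same wells by CellTiter-Glo luminescence after 30 min at room temperature.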

[14] = qHTS assay to identify small molecule agonists of the TGF-beta/Smad signaling pathway - cell viability counter screen (AID 1346829); note: top concentration of the series differs between compounds; nearly all actives have a fitted effect of over 45% in size
Procedure, shortened: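 Compound-treated SBE-bla HEK 293T cells (5 hr, 37 C) were assessed for viability with CellTiter-Glo in parallel with the reporter read.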

[15] = qHTS assay to identify small molecule agonists of the estrogen receptor beta (ER-beta) signaling pathway - cell viability counter screen (AID 1259380); note: nearly all actives have a fitted effect of over 30% in size
Procedure, shortened: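 In this qHTS counter screen, HEK293T cells carrying an ER-beta/UAS beta-lactamase reporter, grown in 2% charcoal-stripped FBS, received compound for 16 hr; ATP-based CellTiter-Glo luminescence was then read after 30 min at room temperature.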

[16] = biological target: Androgen receptor (Homo sapiens) (UniProt P10275); assay: qHTS assay to identify small molecule agonists of the androgen receptor (AR) signaling pathway in the presence of an antagonist (AID 1259381; calls by dose curve; note: nearly all actives have a fitted effect of over 15% in size)
Sequence of Androgen receptor (Homo sapiens) (P10275 whole entry, looked up): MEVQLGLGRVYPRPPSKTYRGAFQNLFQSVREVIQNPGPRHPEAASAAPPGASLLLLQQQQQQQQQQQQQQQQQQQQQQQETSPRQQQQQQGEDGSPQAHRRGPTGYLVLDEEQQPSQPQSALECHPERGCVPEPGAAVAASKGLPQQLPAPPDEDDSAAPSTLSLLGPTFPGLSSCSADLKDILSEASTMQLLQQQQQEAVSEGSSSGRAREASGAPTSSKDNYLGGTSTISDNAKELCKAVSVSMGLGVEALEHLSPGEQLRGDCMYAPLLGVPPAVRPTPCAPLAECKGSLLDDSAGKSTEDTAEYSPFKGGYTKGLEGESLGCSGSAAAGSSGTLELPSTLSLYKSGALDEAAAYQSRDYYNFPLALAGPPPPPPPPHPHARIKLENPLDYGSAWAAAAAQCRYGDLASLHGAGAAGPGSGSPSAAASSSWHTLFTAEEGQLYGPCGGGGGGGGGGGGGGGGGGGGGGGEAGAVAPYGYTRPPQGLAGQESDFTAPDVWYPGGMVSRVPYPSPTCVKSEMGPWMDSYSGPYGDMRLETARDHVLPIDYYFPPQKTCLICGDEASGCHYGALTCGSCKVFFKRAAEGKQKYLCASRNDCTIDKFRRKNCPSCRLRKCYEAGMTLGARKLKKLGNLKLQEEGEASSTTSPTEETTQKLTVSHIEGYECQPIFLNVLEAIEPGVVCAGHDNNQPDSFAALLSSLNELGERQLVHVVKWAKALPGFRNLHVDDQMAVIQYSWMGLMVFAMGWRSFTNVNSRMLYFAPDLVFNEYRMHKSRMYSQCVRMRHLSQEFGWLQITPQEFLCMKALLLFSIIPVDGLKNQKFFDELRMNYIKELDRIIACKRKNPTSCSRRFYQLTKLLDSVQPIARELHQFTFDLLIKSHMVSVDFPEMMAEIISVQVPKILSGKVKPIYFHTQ
Procedure, shortened: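 AR antagonist background: nilutamide 3.0uM final. Cell line: MDA-kb2, MMTV-driven luciferase, responsive to both AR and GR. Exposure 16hr, 37C, no CO2; ONE-Glo luminescence.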

[17] = qHTS assay to identify small molecule agonists of the estrogen receptor alpha (ER-alpha) signaling pathway in the presence of an antagonist - cell viability counter screen (AID 1259386);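 note: series mostly up to about 92 µM; cells exposed to compounds for 22 h at 37 °C before the viability read; nearly all actives have a fitted effect of over 30% in size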
Procedure, shortened: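 Steps: 5-day stripped-FBS culture; seed and incubate 24hr; add ICI-182,780 (10.0nM final); pin 15-point compound titration; incubate 22hr at 37C; add CellTiter-Fluor at 21hr; read fluorescence.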

[18] = biological target: Estrogen receptor beta (Homo sapiens) (UniProt Q92731); assay: qHTS assay to identify small molecule antagonists of the estrogen receptor beta (ER-beta) signaling pathway (AID 1259378; active = well fitted inhibition curve with a large enough effect in the signal ratio in the repeat runs, not every such curve was filed as active; the % refers to the signal ratio)
Procedure, shortened: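 ER-beta-UAS-bla HEK293T cells in 2% charcoal-stripped FBS medium treated with compound plus 1nM final 17-beta-estradiol for 16 hr at 37C. Beta-lactamase reporter read by FRET substrate fluorescence after 2 hours at room temperature.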

[19] = qHTS assay to identify small molecule antagonists of the progesterone receptor (PR) signaling pathway - cell viability counter screen (AID 1346798); note: series mostly up to about 92 µM; nearly all actives have a fitted effect of over 50% in size
Procedure, shortened: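 ATP content as viability readout: CellTiter-Glo luminescence, 30 min room temperature, in PR-UAS-bla HEK293T cells after 16 hr compound/R5020 treatment at 37C and 5% CO2.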

[20] = biological target: Estrogen receptor (Homo sapiens) (UniProt P03372); assay: qHTS assay to identify small molecule agonists of the estrogen receptor alpha (ER-alpha) signaling pathway in the presence of an antagonist (AID 1259383; calls by dose curve; note: top concentration of the series differs between compounds; nearly all actives have a fitted effect of over 15% in size)
Sequence of Estrogen receptor (Homo sapiens) (P03372 whole entry, looked up): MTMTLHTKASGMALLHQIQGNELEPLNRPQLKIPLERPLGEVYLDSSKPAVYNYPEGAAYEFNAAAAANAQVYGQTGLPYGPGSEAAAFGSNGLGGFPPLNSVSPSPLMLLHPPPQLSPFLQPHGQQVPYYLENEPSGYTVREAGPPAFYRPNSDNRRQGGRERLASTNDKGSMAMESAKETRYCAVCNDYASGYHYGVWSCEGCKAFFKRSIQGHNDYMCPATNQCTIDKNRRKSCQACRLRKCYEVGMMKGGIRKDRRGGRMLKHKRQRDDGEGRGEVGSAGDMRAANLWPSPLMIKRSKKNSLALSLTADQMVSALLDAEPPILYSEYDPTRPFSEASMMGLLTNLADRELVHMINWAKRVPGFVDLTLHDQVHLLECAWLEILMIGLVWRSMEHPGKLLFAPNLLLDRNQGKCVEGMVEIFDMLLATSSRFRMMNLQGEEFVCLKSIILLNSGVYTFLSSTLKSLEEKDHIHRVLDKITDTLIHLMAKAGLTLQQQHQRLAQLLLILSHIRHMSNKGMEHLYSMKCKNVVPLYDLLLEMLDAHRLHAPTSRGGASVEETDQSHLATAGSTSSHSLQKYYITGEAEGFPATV
Procedure, shortened: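 ER-alpha agonism measured under antagonist challenge: 10.0nM ICI-182,780 (final) plus compound, 15 concentrations, 22hr, VM7Luc4E2 ERE-luciferase cells. Read by luminescence.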
% is set by controls: 0 for no effect and ±100 for the full control effect.

BrC/C=C/CBr
inactive: viability change, negative = cytotoxic [1] 0.645% [at 19 µM] | viability change, negative = cytotoxic [2] -1.72% [at 19 µM] | activity change [3] -1.5% [at 18.9 µM] | activity change, negative = inhibition [4] -14% [at 19 µM] | activation [5] 0.425% [at 19 µM] | activity change, negative = cytotoxicity [6] 0.671% [at 19 µM] | activity change, negative = cytotoxicity [7] 3.59% [at 19 µM] | cAMP activity change [8] -5.59% [at 18.9 µM] | activity change, negative = inhibition [9] -1.56% [at 19 µM] | activation [10] 1.6% [at 19 µM] | activity change, negative = inhibition [11] -3.92% [at 18.9 µM] | activity change, negative = cytotoxicity [12] 0% [at 19 µM] | viability change, negative = cytotoxic [13] 0.16% [at 15.8 µM] | activity change, negative = cytotoxicity [14] 11.2% [at 15.8 µM]

O=C(O)c1ccccc1C(=O)OCc1ccccc1
inactive: Potency [1] | Potency [2] | outcome [3] | Potency [4] | Potency [6] | outcome [15] | outcome [16] | outcome [7] | outcome [8] | outcome [9] | Potency [17] | Potency [10] | Potency [11] | Potency [12] | outcome [13] | outcome [14]

C[C@H]1O[C@H](O[C@H]2[C@H](O)[C@@H](O)[C@@H](O[C@H]3[C@H](O)[C@@H](O)[C@H](O)O[C@@H]3CO)O[C@@H]2CO)[C@H](O)[C@@H](O)[C@@H]1N[C@H]1C=C(CO)[C@@H](O)[C@H](O)[C@H]1O
inactive: Potency [1] | Potency [2] | outcome [3] | Potency [4] | outcome [18] | Potency [6] | outcome [15] | outcome [7] | Potency [17] | Potency [10] | Potency [11] | Potency [19] | Potency [12] | outcome [13] | outcome [14]

CCOC(=O)CCCCCCCCC(=O)OCC
inactive: Potency [1] | Potency [2] | outcome [3] | Potency [4] | outcome [18] | outcome [15] | outcome [7] | outcome [20] | outcome [8] | outcome [9] | Potency [17] | Potency [10] | Potency [11] | Potency [19] | Potency [12] | outcome [13] | outcome [14]

O=C(Nc1cccc(C2=NCCN2)c1)Nc1cccc(C2=NCCN2)c1
inactive: viability change, negative = cytotoxic [1] 8.12% [at 19 µM] | viability change, negative = cytotoxic [2] 0.404% [at 19 µM] | activity change [3] 1.95% [at 18.9 µM] | activity change, negative = inhibition [4] 17.1% [at 19 µM] | activity change, negative = cytotoxicity [6] 1.81% [at 19 µM] | activity change, negative = cytotoxicity [15] 2.07% [at 19 µM] | activity change, negative = cytotoxicity [7] -2.3% [at 19 µM] | activation [20] 0.321% [at 19 µM] | activity change, negative = cytotoxicity [17] 1.98% [at 19 µM] | activity change, negative = cytotoxicity [19] 21% [at 18.9 µM] | activity change, negative = cytotoxicity [12] 7.7% [at 19 µM] | viability change, negative = cytotoxic [13] -4.13% [at 15.8 µM] | activity change, negative = cytotoxicity [14] -14.4% [at 15.8 µM]

CCC(=O)c1ccc(O)cc1
inactive: Potency [1] | Potency [2] | outcome [3] | Potency [4] | Potency [6] | outcome [15] | outcome [7] | outcome [20] | Potency [17] | Potency [10] | Potency [11] | Potency [19] | Potency [12] | outcome [13] | outcome [14]

C=C(C)C(=O)OCCCCCCOC(=O)C(=C)C
inactive: Potency [1] | Potency [2] | outcome [3] | Potency [4] | Potency [6] | outcome [15] | outcome [7] | outcome [8] | outcome [9] | Potency [17] | Potency [10] | Potency [11] | Potency [19] | Potency [12] | outcome [13] | outcome [14]
